High-throughput results (PubChem BioAssay)
An excerpt weighted towards active compounds, which were near 7.9% of everything screened.
FMDV antiviral: blocks foot and mouth disease virus; Potency, µM (titrated, usually from 57.9 µM), for the others: top-dose activity change, negative = inhibition, most hits filed as inhibitors; FMDV antiviral cell-based qHTS; hit rate 1.2% among 410,000; calls by dose curve; tested in HEK293T cells; further: read-out not given here; potency means the concentration at half of the fitted maximal effect; nearly all actives have a fitted effect of over 45% in size
HCV inhibitor: inhibitors of hepatitis C virus infection; Huh7.5.1 HCVcc-Cre infection, luciferase reporter, 44 h; Potency, µM (top dose mostly 41.8 µM), inactives show at the top dose activity change, negative = inhibition, most hits filed as inhibitors; hit rate 3.4% among 340,000; active means well fitted inhibition curve with a large enough effect; inconclusive means small, poorly fitted or top-dose-only effect, or another doubt; inactive means no such curve, though single readings can be large or run the other way; further: potency means the concentration at half of the fitted maximal effect
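Reporter virus HCVcc-Cre (~0.5 moi) infects cells exposed to compound; seeding density 1,000 cells/well with 4 h settling beforehand. Luminescence, 15 sec read, taken 44 h post-infection following a 15 min RT substrate incubation.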
HCMV inh: inhibitors of human cytomegalovirus | HFF cells, HCMV-luciferase reporter, 72 h; active compounds read low | activity change, negative = inhibition, % at 57.5 µM | hit rate 4.5% among 410,000 | AID 1259415; in the data active means activity change below about -60%; inconclusive means no clear call, values can overlap the other calls; inactive means above about -39%
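Two-dose cell screen: HFF monolayers treated with compounds and infected with luciferase-expressing HCMV at 1 PFU/cell, 72 h at 37C, then lysed for luciferase measurement.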
Lassa entry inh: Lassa virus entry inhibition | AID 540256 | Potency, µM (doses to about 37.9 µM), without a hit: at the highest dose activity change, negative = inhibition, hits mostly inhibitors | hit rate 1.2% among 300,000 | Lassa virus pseudotype entry inhibition, cell reporter; calls by dose curve; tested in HEK293 cells; further: potency means the concentration at half of the fitted maximal effect; nearly all actives have a fitted effect of over 50% in size
MARV entry inh: inhibitors of Marburg virus binding or cell entry; hit rate 1.8% among 300,000; AID 540276; Potency, µM (highest dose often 37.8 µM), for inactives: top-dose activity change, negative = inhibition, most hits filed as inhibitors; Marburg virus pseudotyped entry inhibition, cell reporter; calls by dose curve; tested in HEK293 cells; further: potency means the concentration at half of the fitted maximal effect
* = called active by the depositor; i = inactive; ? = inconclusive; nt = not tested or not shown; [ ] = dose if it differs, or a comment. On the % scale 0 is the no-effect control and ±100 the full control effect.

SMILES	FMDV antiviral	HCV inhibitor	HCMV inh	Lassa entry inh	MARV entry inh
CCCCC(=O)OC1=C(C(C)=O)N(Cc2ccccc2)S(=O)(=O)c2ccccc21	-1%	nt	4	-8%[46.1 µM]	-2%[46.1 µM]
O=c1ccnc2n1COCS2	-4%	22%	-100*	nt	nt
COc1ccc(NC(=O)c2cc(F)cc(F)c2)cc1S(=O)(=O)N1CCCCC1	-25%	10µM*	?	-29%[46.1 µM]	?
COc1ccccc1-n1c(=O)n(C)c2c(C(N)=O)nc(-c3cc(OC)c(OC)c(OC)c3)nc21	-17%	nt	44	25%[46.1 µM]	nt
CNCCC=C1c2ccccc2CCc2ccccc21	?	2%[8.37 µM]	-2	21µM*	7.1µM*
COc1cccc2c1C(=O)c1c(O)c3c(c(O)c1C2=O)CC(O)(C(C)=O)CC3OC1CC(O)C(O)C(C)O1 (stereo not drawn)	-7%	?	-101*	?	1.4µM*
O=C(c1cccc(S(=O)(=O)N2CCCCC2)c1)N1CCCCC1	11%	16%	30	14%	25%
Cn1c(-c2csc(-c3cccc(C(F)(F)F)c3)n2)n[nH]c1=S	8%	8%	-84*	15%	14%
COc1ccccc1/C=C/c1nc(C#N)c(NCC(C)C)o1	-4%	nt	-70*	?	-41%[46.1 µM]
Cc1ccccc1NC(=O)c1c(NC(=O)C(F)(F)F)sc2c1CCCCC2	?	nt	-102*	?	nt
Cc1ccc2c(c1)c1n[nH]c(=S)nc1n2CCc1ccccc1	-29%	-6%	-93*	nt	nt
COc1cccc(/C=N/n2c(-c3ccco3)nc3ccccc3c2=O)c1	?	?	-64*	-17%	5%
CC(C)OC(=O)c1cc2c(ccn2C)n1CC(=O)N(Cc1ccccc1)c1ccccc1	-21%	?	?	3.2µM*	2.5µM*
C=C1C(=O)O[C@@H]2C[C@@H](C)[C@@H]3C=CC(=O)[C@@]3(C)[C@@H](OC(C)=O)[C@H]12	3.2µM*	2.8µM*	-99*	nt	nt
COC(=O)Nc1ccc(S(=O)(=O)N2CCC(C)CC2)cc1	-3%	14%	-40	6%	2%
COc1ccc(CN2C(=O)C(n3ccc4ccccc43)c3ccccc32)cc1 (stereo not drawn)	nt	nt	14	nt	nt
CCC(=NCc1ccco1)c1c(O)n(-c2ccc(Cl)cc2)c(=O)[nH]c1=O	-25%	25%	68	?	?
COC(=O)[C@@H](CC(C)C)N(Cc1ccccc1)S(=O)(=O)N(Cc1ccccc1)[C@@H](CC(C)C)C(=O)OC	?	26%	?	nt	nt
O=C(Cn1cc(C(=O)C(F)(F)F)c2ccccc21)Nc1ccccc1F	-8%	2%	-5	nt	nt
O=S(=O)(Nc1ccc(Cl)cc1NS(=O)(=O)c1ccccc1)c1ccccc1	-21%	0.5µM*	-29	-2%[46.1 µM]	4%[46.1 µM]
CCOC(=O)c1c(S(=O)(=O)NCC(=O)Nc2ccc(F)cc2C)c(C)n(C)c1C	-7%	nt	-4	-9%[46.1 µM]	nt
O=C(Nc1ccc(Cl)cc1)Nc1nc(-c2ccccc2O)cs1	?	?	-66*	nt	nt
Cc1noc(C)c1COc1ccccc1C(=O)Nc1cccc(S(=O)(=O)N(C)C)c1	-21%	-6%	-24	0%	-17%
CCOC(=O)N1CCc2c(sc(NCc3ccc(N(C)C)cc3)c2C(=O)Nc2ccc(OC)cc2)C1	-4%	nt	-65*	?	nt
NCCN1CCN(CC(=O)N2c3ccccc3C(=O)Nc3cccnc32)CC1	-3%	nt	-33	nt	nt
SMILES	FMDV antiviral	HCV inhibitor	HCMV inh	Lassa entry inh	MARV entry inh
CC(C)CCNC(=O)CN1C(=O)CSc2ccc(S(=O)(=O)N3CCC(C)CC3)cc21	-13%	nt	-24	2%[46.1 µM]	nt
CC1=CC(=Nc2c(C)n(C)n(-c3ccccc3)c2=O)C=C(C)C1=O	?	32%	-75*	?	?
O=C(O)c1ccc(/C=C/C(=O)c2ccc3c(c2)OCCCO3)cc1	10µM*	1%	i	?	?
O=C1N(c2ccccc2)CCN1c1ccccc1	0%	5%	57	nt	nt
Cc1ccccc1NC(=S)N1CCN(Cc2ccc3c(c2)OCO3)CC1	?	9%	-28	-2%	?
Cc1cccc(-n2c(=O)c3c(c4cc(C)ccc4n3C)n(CC(=O)Nc3ccc(C)cc3C)c2=O)c1	-8%	nt	7	18%[46.1 µM]	nt
Cc1cc(Cl)c(OCCCN2CCCCC2)c(Br)c1	-5%	?	?	?	?
COC(=O)c1c(-c2cccs2)csc1NC(=O)c1cc(OC)c(OC)c(OC)c1	-21%	nt	-32	-16%[46.1 µM]	?
NC(c1csc(NC(=O)Nc2cccc(Cl)c2)n1)c1ccccc1Cl (stereo not drawn)	-13%	nt	-76*	nt	nt
CCC(Sc1nc2c(sc3ccccc32)c(=O)n1CCCC(=O)NC1CCCC1)C(=O)Nc1cccc(OC)c1 (stereo not drawn)	8%	nt	-8	-3%[46.1 µM]	-2%[46.1 µM]
Cc1ccc(-n2nnc3c(=O)n(Cc4ccccc4C)cnc32)cc1	-27%	9%	5	nt	nt
Cc1ccc(-c2cc(C(=O)N3N=C(C(F)F)CC3(O)C(F)F)c3ccccc3n2)cc1C (stereo not drawn)	16%	?	-89*	5%	-26%
N#C/C(=C/c1ccc(N2CCCCC2)o1)C(=O)Nc1ccc2ccccc2c1	-3%	10µM*	?	11%	?
COc1cc(/C=N/Nc2nc(Nc3ccccc3)nc(-n3nc(C)cc3C)n2)cc(OC)c1OC	-12%	2.8µM*	-12	16µM*	7.3µM*
Cc1ccc(NC(=O)c2cc(NC(=O)c3ccco3)ccc2N2CCCCC2)cc1	-26%	?	-64*	7%	?
COc1ccc(C)cc1Nc1nc(N)c2cc(OC)c(OC)cc2n1	-27%	?	-34	?	?
CC1=CC[C@@H](C)O[C@@]2(C1)C(=O)Nc1ccccc12	nt	nt	nt	nt	-9%[14.2 µM]
COc1ccc(Nc2nc3ccccc3c(=O)s2)c(OC)c1	4%	-7%	-31	0%	-5%
O=C1C=Cc2cccc3ccc(O)c1c23	9%	?	-68*	-3%[46.1 µM]	-18%[46.1 µM]
Cc1ccc(/C=C2/NC(=O)N(c3ccccc3)C2=O)o1	22%	-15%	?	20%	3%
CCOC(=O)c1c(Oc2ccc(OC)cc2)nnc(-c2ccccc2)c1-c1ccccc1	?	nt	-17	-17%[46.1 µM]	-17%[46.1 µM]
Nc1ccc(Oc2ccc(Br)cc2)cc1	2%	?	-6	-3%	18%
CCOC(=O)c1c(-n2c(C)cc(C=C3C(=O)NC(=S)NC3=O)c2C)sc2c1CCCC2	10µM*	?	nt	nt	5%
CCSc1nc(-c2ccc(OC)cc2)ccc1C#N	-24%	10µM*	26	-16%	-28%
CCOC(=O)C1=C(C)NC(=S)NC1c1ccc(-c2cccc(Cl)c2C)o1 (stereo not drawn)	?	6.3µM*	-9	?	?
COc1ccc(/C=N/NC(=O)c2ccc3c(c2)OCCO3)cc1[N+](=O)[O-]	-5%	-8%	-22	13%	19%
